Results on eight compounds are retold here after PubChem BioAssay (Tox21).

Structures are written as SMILES. Several values for one entry are separate records, joined by “and”; a condition that tells them apart may be missing. Equal values may be shown once. Records with an inconclusive call do not appear. A structure can be active in one record and inactive in another. Activity calls are given as the source filed them. Unless noted, calls come from the whole dose curve.

Experiment [1] can be described thus: Nuclear factor erythroid 2-related factor 2/antioxidant responsive element (Nrf2/ARE) small molecule agonists: qHTS cell viability counter screen in human keratinocytes (AID 1919968; active = well fitted curve in the direction sought with a large enough effect in the repeat runs; an effect the other way counts as inactive or inconclusive; note: nearly all actives have a fitted effect of over 55% in size; note: potency is the fitted concentration of half-maximal effect). A digest of the protocol:
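KeratinoSens HaCaT cells, 1,500/well, preincubated 5 h, then exposed to compounds in DMSO for 23 h at 37 C/5% CO2. Viability read as CellTiter-Fluor fluorescence after 1 h, in the same wells as the ARE-luciferase read.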
On the technique in general: Quantitative high-throughput screening tests each substance at several concentrations.

In experiment [2] the target is Gonadotropin-releasing hormone receptor (Homo sapiens) (UniProt P30968). The experiment in a line: Human gonadotropin-releasing hormone receptor (GnRHR) small molecule agonists, calcium flux assay in GnRHR-HEK293 cells (AID 1920063). Note: nearly all actives have a fitted effect of over 35% in size. In outline:
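HEK293 cells stably expressing human GnRHR were dye-loaded for 1 h at 37 C. Compound was added in agonist mode and fluorescence (Ex/Em 480/540) recorded kinetically for 3 min. Fifteen concentrations, triplicates.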
(Calcium assays in cells follow changes in intracellular calcium, usually with a dye or a luminescent sensor.)

Experiment [3] deals with KiSS-1 receptor (Homo sapiens) (UniProt Q969F8). The experiment in a line: Human kisspeptin (KISS1R) small molecule agonists, calcium flux assay in KISS1R-HEK293 cells (AID 1920064; active = well fitted curve in the direction sought with a large enough effect in the repeat runs; an effect the other way counts as inactive or inconclusive). A digest of the protocol: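 HEK293 cells stably expressing human KISS1R were loaded with calcium dye for 1 h at 37 C, then given compound; fluorescence (Ex/Em 480/540) was read kinetically for 3 min. Fifteen concentrations, triplicate.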

The nature of experiment [4]: G protein-coupled receptor (GPCR) small molecule agonists, calcium flux assay: HEK293 wild type cell line counter screen (AID 1920065). A digest of the protocol: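 Wild-type HEK293 cells plated 18 h, loaded with calcium dye 1 h at 37 C, then compounds added in agonist mode (ATP as positive control). Kinetic fluorescence Ex/Em 480/540 recorded 3 min at 1 sec intervals; 15 concentrations, triplicate.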

Experiment [5] in a line: p53 small molecule agonists, cell-based qHTS assay with human liver microsomes (AID 1963577).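 Note: p53 response element beta-lactamase reporter cells with liver microsomes plus NADPH.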 In outline: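 Steps: plate p53RE-bla cells, incubate 5 h at 37 C; add compound in DMSO; add microsomes (0.5 mg/mL final) and NADPH (0.5 mg/mL final); incubate 16 h at 37 C; add LiveBLAzer, 2 h RT; read fluorescence.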
A short description of experiment [6]: p53 small molecule agonists, cell-based qHTS assay with rat liver microsomes (AID 1963578). In outline:
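Metabolic activation is supplied by rat liver microsomes with NADPH (each 0.5 mg/mL final). p53RE-bla cells incubate with compound 16 h at 37 C; reporter activity is measured by LiveBLAzer fluorescence.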

The nature of experiment [7]: p53 small molecule agonists, cell-based qHTS assay with human liver microsomes: qHTS cell viability counter screen (AID 1963579). Note: nearly all actives have a fitted effect of over 45% in size. In outline:
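After the 460/530 nm beta-lactamase read, CellTiter-Glo was added to the same wells and luminescence measured after 30 min at room temperature, giving viability of p53RE-bla cells treated 16 h with compounds plus microsomes and NADPH.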

Experiment [8] can be described thus: p53 small molecule agonists, cell-based qHTS assay with rat liver microsomes: qHTS cell viability counter screen (AID 1963580). Note: nearly all actives have a fitted effect of over 45% in size. Note: potency is the fitted concentration of half-maximal effect. In outline:
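HCT-116 p53RE-bla, 4,000 cells/well, 5 h pre-incubation; cpd + rat liver microsomes 0.5 mg/mL + NADPH 0.5 mg/mL (final); 16 h, 37 C; CellTiter-Glo, 30 min RT; luminescence.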

Experiment [9] is described as follows: p53 small molecule agonists, cell-based qHTS assay (AID 1963582; active = well fitted activation curve with a large enough effect in the signal ratio in the repeat runs, not every such curve was filed as active; the % refers to the signal ratio). In outline:
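p53RE-bla reporter cells, compounds added in DMSO after 5 h plating, incubated 16 h at 37 C. Beta-lactamase read via 2 h room-temperature LiveBLAzer B/G FRET substrate, fluorescence intensity.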

Experiment [10] deals with 5-hydroxytryptamine receptor 2A (Homo sapiens) (UniProt P28223). The experiment in a line: 5-hydroxytryptamine receptor 2A (HTR2A) small molecule antagonists, cell-based qHTS assay (AID 1963586). Note: nearly all actives have a fitted effect of over 45% in size. In outline: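 Antagonist-mode intracellular calcium assay: DOI (4 nM) added after 5 min compound pre-incubation at room temperature to dye-loaded HTR2A-CHO cells. Fluorescence followed for 3 min, sampled every second.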

The target is the same in experiment [11]. The experiment in a line: 5-hydroxytryptamine receptor 2A (HTR2A) small molecule agonists, cell-based qHTS assay (AID 1963587). Note: nearly all actives have a fitted effect of over 30% in size. In outline:
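Kinetic calcium-flux fluorescence (2 min, 1 sec intervals) after compound addition in agonist mode. HTR2A-CHO cells were cultured 18 h, then dye-loaded 1 h at 37 C.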

Experiment [12] concerns the target Muscarinic acetylcholine receptor M1 (Homo sapiens) (UniProt P11229). The experiment in a line: Cholinergic receptor muscarinic 1 (CHRM1) small molecule antagonists, cell-based qHTS assay (AID 1963588). Note: nearly all actives have a fitted effect of over 40% in size. Note: potency is the fitted concentration of half-maximal effect. In outline:
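CHRM1-CHO calcium-flux assay, antagonist mode. Cells were seeded 18 h, dye-loaded 1 h at 37 C and given compound for 5 min at RT, then acetylcholine was added at 50nM. FDSS fluorescence was read 3 min; 15 concentrations, three runs.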

Experiment [13] has the same target. The experiment in a line: Cholinergic receptor muscarinic 1 (CHRM1) small molecule agonists, cell-based qHTS assay (AID 1963589). Note: nearly all actives have a fitted effect of over 35% in size. In outline: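 CHO cells stably expressing human CHRM1 were loaded with calcium dye for 1 h at 37 C, then compound was added in agonist mode. Intracellular calcium fluorescence was followed kinetically at 1 s intervals. Fifteen concentrations were tested in three independent runs.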

Experiment [14] can be described thus: cAMP Responsive Elements (CRE) small molecule agonists, cell-based qHTS assay (AID 1963590). In outline: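 CRE-bla HEK 293T cells, 2,000/well in DMEM with 10% dialyzed FBS and 25 mM HEPES, pre-incubated 18 h at 37 C, then exposed to compound 3 h at 37 C. Beta-lactamase reporter read with LiveBLAzer B/G FRET substrate after 2 h at room temperature.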
Experiment [15] in a line: cAMP Responsive Elements (CRE) small molecule antagonists, cell-based qHTS assay (AID 1963591; active = well fitted inhibition curve with a large enough effect in the signal ratio in the repeat runs, not every such curve was filed as active; the % refers to the signal ratio). In outline:
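CRE-bla HEK293T cells plated 18 h, then given compound plus NKH477 at 0.25 uM final for 3 h at 37C. Beta-lactamase reporter read with LiveBLAzer B/G FRET substrate after 2 h at room temperature.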

Experiment [16] addresses Beta-2 adrenergic receptor (Homo sapiens) (UniProt P07550). The experiment in a line: Adrenergic beta2 receptor (ADRB2) small molecule antagonists, cell-based qHTS assay (AID 1963592). Note: series mostly up to about 92 µM; nearly all actives have a fitted effect of over 50% in size. In outline: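 Cells (CHO, stable ADRB2 overexpression) incubated 18-20hr at 37C; compounds added from DMSO; agonist mix (1nM isoproterenol, 100uM IBMX, 25uM Ro-20-1724) added; 0.5hr RT; d2-cAMP and anti-cAMP-cryptate added; 1hr RT; 665/615 nm read.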

The target is the same in experiment [17]. The experiment in a line: Adrenergic beta2 receptor (ADRB2) small molecule agonists, cell-based qHTS assay (AID 1963593).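 Note: CHO cells stably overexpressing human ADRB2.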 In outline:
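CHO cells stably over-expressing ADRB2 were plated overnight at 37C, then dosed with compounds plus a stimulation mix containing 100uM IBMX and 25uM Ro-20-1724 for 0.5hr at room temperature. cAMP was measured by HTRF competition, 1hr.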

The target of experiment [18] is D(2) dopamine receptor (Homo sapiens) (UniProt P14416). The experiment in a line: Dopamine D2 receptor (DRD2) small molecule antagonists, cell-based qHTS assay (AID 1963595; active = well fitted inhibition curve with a large enough effect in the signal ratio in the repeat runs, with a control signal flat; the % refers to the signal ratio). In outline: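 Readout: HTRF cAMP, cAMP-d2 competing with cellular cAMP for anti-cAMP cryptate, read after 1 h. Cells: DRD2-HEK293. Conditions: 0.1 mM Ro20-1724, 12 nM quinpirole, 200 nM NKH477, 30 min RT.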

The nature of experiment [19]: p53 small molecule agonists, cell-based qHTS assay: qHTS cell viability counter screen (AID 1963581). Note: nearly all actives have a fitted effect of over 45% in size. A digest of the protocol:
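p53RE-bla HCT-116 cells, compounds added 5 h after plating and incubated 16 h at 37 C. Cytotoxicity measured in the same wells as intracellular ATP by CellTiter-Glo luminescence after 30 min at room temperature.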

Experiment [20] concerns the target D(2) dopamine receptor (Homo sapiens) (UniProt P14416). The experiment in a line: Dopamine D2 receptor (DRD2) small molecule agonists, cell-based qHTS assay (AID 1963594). Note: nearly all actives have a fitted effect of over 35% in size. In outline:
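cAMP accumulation in DRD2-HEK293 cells measured by HTRF after 1 h detection; compounds added 10 min before NKH477 (200nM […]) forskolin-analogue stimulation, 30 min at room temperature, with Ro20-1724 present at 0.1 mM final.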

Muscarinic acetylcholine receptor M1 (Homo sapiens), sequence (P11229 whole entry, looked up): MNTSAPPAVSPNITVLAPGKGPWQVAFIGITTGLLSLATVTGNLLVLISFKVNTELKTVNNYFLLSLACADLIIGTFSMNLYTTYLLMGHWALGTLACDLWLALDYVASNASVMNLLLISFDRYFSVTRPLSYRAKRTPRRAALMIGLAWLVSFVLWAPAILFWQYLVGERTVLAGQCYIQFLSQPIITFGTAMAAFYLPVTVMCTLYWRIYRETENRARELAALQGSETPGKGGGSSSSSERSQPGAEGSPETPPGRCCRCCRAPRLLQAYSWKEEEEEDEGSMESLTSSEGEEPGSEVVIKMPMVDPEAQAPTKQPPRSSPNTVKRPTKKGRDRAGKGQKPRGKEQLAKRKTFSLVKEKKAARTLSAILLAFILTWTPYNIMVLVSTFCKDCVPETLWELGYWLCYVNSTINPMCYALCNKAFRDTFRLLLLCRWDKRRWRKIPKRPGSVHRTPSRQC
Beta-2 adrenergic receptor (Homo sapiens), sequence (P07550 whole entry, looked up): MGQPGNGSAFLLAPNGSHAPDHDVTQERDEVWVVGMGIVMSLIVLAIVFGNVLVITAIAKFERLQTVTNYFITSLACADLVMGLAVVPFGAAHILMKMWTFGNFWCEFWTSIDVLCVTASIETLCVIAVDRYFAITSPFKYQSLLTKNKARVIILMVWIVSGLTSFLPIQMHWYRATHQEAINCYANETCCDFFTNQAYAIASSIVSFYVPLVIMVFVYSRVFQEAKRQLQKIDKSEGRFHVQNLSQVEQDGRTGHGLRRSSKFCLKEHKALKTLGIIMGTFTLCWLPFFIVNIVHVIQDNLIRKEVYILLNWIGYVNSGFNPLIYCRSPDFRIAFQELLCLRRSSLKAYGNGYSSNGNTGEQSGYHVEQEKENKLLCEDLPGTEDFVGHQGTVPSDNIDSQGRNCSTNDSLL
D(2) dopamine receptor (Homo sapiens), sequence (P14416 whole entry, looked up): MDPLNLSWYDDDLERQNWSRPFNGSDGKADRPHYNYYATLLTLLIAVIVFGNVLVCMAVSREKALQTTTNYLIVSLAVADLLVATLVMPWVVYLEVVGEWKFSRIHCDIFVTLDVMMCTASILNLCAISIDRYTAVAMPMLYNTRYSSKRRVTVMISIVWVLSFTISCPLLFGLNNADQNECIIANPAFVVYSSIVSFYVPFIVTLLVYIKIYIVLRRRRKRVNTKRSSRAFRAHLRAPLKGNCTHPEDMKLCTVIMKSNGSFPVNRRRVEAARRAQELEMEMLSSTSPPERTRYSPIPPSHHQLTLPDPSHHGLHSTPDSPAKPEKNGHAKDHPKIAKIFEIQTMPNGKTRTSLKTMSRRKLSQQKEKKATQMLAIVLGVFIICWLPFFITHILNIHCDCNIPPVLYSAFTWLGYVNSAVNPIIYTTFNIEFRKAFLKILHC
5-hydroxytryptamine receptor 2A (Homo sapiens), sequence (P28223 whole entry, looked up): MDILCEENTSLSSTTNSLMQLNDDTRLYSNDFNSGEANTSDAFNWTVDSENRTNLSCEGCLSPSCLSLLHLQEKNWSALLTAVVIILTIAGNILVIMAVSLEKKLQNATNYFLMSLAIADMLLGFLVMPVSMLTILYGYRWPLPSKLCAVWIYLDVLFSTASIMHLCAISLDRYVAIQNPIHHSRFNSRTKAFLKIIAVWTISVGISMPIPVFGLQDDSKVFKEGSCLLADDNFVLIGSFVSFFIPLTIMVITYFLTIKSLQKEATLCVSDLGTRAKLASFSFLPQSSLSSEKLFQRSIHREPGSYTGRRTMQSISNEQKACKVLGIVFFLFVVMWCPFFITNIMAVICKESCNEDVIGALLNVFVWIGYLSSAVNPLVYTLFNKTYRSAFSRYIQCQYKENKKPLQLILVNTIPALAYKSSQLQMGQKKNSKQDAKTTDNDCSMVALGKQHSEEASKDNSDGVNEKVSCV
Gonadotropin-releasing hormone receptor (Homo sapiens), sequence (P30968 whole entry, looked up): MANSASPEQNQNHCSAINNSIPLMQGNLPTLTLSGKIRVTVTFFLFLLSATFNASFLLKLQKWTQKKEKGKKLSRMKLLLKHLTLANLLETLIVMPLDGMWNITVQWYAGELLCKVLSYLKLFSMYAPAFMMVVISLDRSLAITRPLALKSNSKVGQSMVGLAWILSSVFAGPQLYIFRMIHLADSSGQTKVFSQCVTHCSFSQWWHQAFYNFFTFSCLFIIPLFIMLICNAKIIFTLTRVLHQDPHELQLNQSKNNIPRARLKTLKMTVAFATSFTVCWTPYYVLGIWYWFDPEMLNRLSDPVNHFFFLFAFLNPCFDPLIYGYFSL
KiSS-1 receptor (Homo sapiens), sequence (Q969F8 whole entry, looked up): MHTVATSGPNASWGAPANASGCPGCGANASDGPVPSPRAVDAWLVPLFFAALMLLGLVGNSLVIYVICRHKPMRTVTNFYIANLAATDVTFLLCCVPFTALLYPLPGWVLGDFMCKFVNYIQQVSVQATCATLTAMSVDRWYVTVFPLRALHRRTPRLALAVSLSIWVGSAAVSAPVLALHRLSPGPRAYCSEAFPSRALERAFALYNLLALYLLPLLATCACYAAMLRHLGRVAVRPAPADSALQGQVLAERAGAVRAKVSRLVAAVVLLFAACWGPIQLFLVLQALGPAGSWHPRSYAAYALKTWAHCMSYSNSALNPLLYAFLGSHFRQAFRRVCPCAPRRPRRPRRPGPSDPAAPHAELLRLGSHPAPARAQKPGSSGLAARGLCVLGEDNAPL

Turning to `CC(C)(O)C#N`, the Potency result in experiment [1], in experiment [2], in [3], in experiment [4], in experiment [5] and in experiment [6] was “inactive” each time. In addition, the Potency result in [7], in [8], in [9], in experiment [10], in experiment [11] and in [12] was “inactive” in each case. Besides, the Potency entry in experiment [13], in experiment [14], in experiment [15], in experiment [16], in [17] and in experiment [18] was “inactive” throughout.

Consider `CN(C)C(=O)C(c1ccccc1)c1ccccc1`, for which the Potency result in experiment [1], in [2], in [3], in [4], in [5] and in [6] was “inactive” in each case. For the same compound, the Potency result in experiment [7], in experiment [19], in [9], in [10], in experiment [11] and in experiment [12] was “inactive” in each case. In addition, the Potency result in [13], in [14], in [15], in experiment [16], in experiment [17] and in experiment [20] was “inactive” each time. For the same compound, the Potency result in [18] is “inactive”.

Take `CN(C)c1ccc(N=O)cc1`: in experiment [1], the Potency is 27.4 µM (active) and 54.5 µM (active). Also, the Potency result in [2], in experiment [3], in experiment [4], in [5], in experiment [7] and in [8] was “inactive” throughout. Further, the Potency result in experiment [19], in [10], in [11], in experiment [12] and in experiment [13] was “inactive” in each case.

Turning to `Cn1c(-c2ccccc2)cc(-c2ccccc2)[n+]1C`, the Potency result in experiment [1], in experiment [2], in experiment [3], in [4], in [5] and in experiment [6] was “inactive” each time. Besides, the Potency entry in [7], in experiment [8], in experiment [19], in [10], in [11] and in [13] was “inactive” throughout. Further, the Potency entry in experiment [15], in experiment [16], in experiment [17], in [20] and in [18] was “inactive” in each case. Besides, in [12], the Potency is 6.66 µM (active) and inactive.

As to `CN(C)C(=S)S`, the Potency in [1] was 9.89 µM (active) and 607 nM (active) and 27.3 µM (active); in [8] it was “inactive and 8.08 µM (active)”. The Potency result in experiment [2], in experiment [3], in experiment [4], in experiment [7], in [19] and in experiment [10] was “inactive” in each case. In addition, the Potency result in experiment [11], in [12], in experiment [13], in experiment [14], in experiment [16] and in experiment [17] was “inactive” each time. In [20], the Potency entry was “inactive”.

In the case of `Cc1cccc(C#N)c1`, the Potency entry in experiment [1], in experiment [2], in experiment [3], in experiment [4], in [5] and in [6] was “inactive” each time. Moreover, the Potency entry in experiment [7], in experiment [19], in experiment [9], in experiment [10], in experiment [11] and in experiment [12] was “inactive” in each case. The Potency entry in experiment [13], in [14], in experiment [15], in [16], in experiment [20] and in [18] was “inactive” throughout.

As for `CCC[CH2][Sn]([Cl])([Cl])[Cl]`, the Potency result in experiment [1], in experiment [2], in experiment [3], in experiment [4], in [5] and in experiment [7] was “inactive” in each case. Also, the Potency result in [8], in experiment [19], in [9], in [10], in experiment [11] and in experiment [12] was “inactive” in each case. Moreover, the Potency result in experiment [13], in experiment [14], in [16], in experiment [20] and in [18] was “inactive” in each case.

For the compound `NCC(O)c1ccc(O)cc1` (stereo not given), the Potency entry in [1], in [2], in experiment [3], in [4], in experiment [5] and in experiment [7] was “inactive” each time. The Potency entry in experiment [8], in experiment [19], in [9], in experiment [10], in experiment [12] and in experiment [13] was “inactive” in each case. The Potency result in experiment [14], in experiment [15], in experiment [16], in experiment [17], in [20] and in experiment [18] was “inactive” throughout.
